# Values joined by “and” are separate entries in the source; they are usually repeats but may differ in a detail not shown here. Identical values can stand only once. In all, about 1,700 compounds were measured (“fraction of GFP-LC3-positive cells (≥5 vesicles/cell)”: median about 0.43, highest 2% from about 0.81 on). For the sample, the highest values were picked, then their nearest neighbours and some compounds at random.
# System: CbCln3 Δex7/8/Δex7/8 GFP-LC3 cerebellar neuronal cells
# Experiment: fraction of GFP-LC3-positive cells (≥5 vesicles/cell); higher = more autophagosome accumulation
# How it was run: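 Wild-type or mutant CbCln3 cerebellar cells stably expressing GFP-LC3 (2 × 10^3/well, 384-well) received ~50 nL compound in DMSO by pin transfer, in duplicate, for 24 h at 33 °C. Hoechst 33342 and LysoTracker Red were added for the final 30 min before 3.2% PFA fixation and 10× imaging of three fields per well. CellProfiler counted GFP-LC3 vesicles per cell. The value is the fraction of cells with 5 or more vesicles, averaged over duplicates, with out-of-focus images excluded.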
row,Structure (SMILES),fraction of GFP-LC3-positive cells
1,CC(=O)N[C@@H](CC(C)C)C(=O)O [N-Acetyl-L-leucine],0.38
2,COc1ccc2c(c1)c(CC(=O)OCC(=O)O)c(C)n2C(=O)c1ccc(Cl)cc1 [Acemetacin],0.361
3,COc1ccc(C[C@H](N)C(=O)N[C@H]2[C@@H](O)[C@H](n3cnc4c(N(C)C)ncnc43)O[C@@H]2CO)cc1.Cl.Cl [Puromycin dihydrochloride],0.937
4,COc1ccc(CC(N)C(=O)N[C@H]2[C@@H](O)[C@H](n3cnc4c(N(C)C)ncnc43)O[C@@H]2CO)cc1 (some centres undefined) [puromycin],0.782
5,CNc1ncnc2c1ncn2[C@@H]1O[C@H](CO)[C@@H](O)[C@H]1O [N6-methyladenosine],0.417
6,CCN(CC)CCCC(C)Nc1ccnc2cc(Cl)ccc12.O=P(O)(O)O.O=P(O)(O)O (centres undefined) [Chloroquine diphosphate],0.518
7,CCN(CC)Cc1cc(Nc2ccnc3cc(Cl)ccc23)ccc1O.Cl.Cl.O.O [Amodiaquin dihydrochloride dihydrate],0.513
8,CCN(CC)CCCC(C)Nc1c2ccc(Cl)cc2nc2ccc(OC)cc12.Cl.Cl.O.O (centres undefined) [Quinacrine dihydrochloride dihydrate],0.866
9,NC1CONC1=O (stereo in doubt) [(S)-(-)-Cycloserine],0.414
10,CNC(C)CCC=C(C)C.CNC(C)CCC=C(C)C.O=C(O)C(O)C(O)C(O)C(O)C(=O)O (centres undefined) [Isometheptene mucate],0.479
11,Cc1c(N(C)C)c(=O)n(-c2ccccc2)n1C [Amidopyrine],0.504
12,COc1ccc2cc1Oc1ccc(cc1)C[C@H]1c3cc(c(OC)cc3CCN1C)Oc1c(OC)c(OC)cc3c1[C@H](C2)N(C)CC3,0.746
13,COc1ccc2cc1Oc1ccc(cc1)C[C@H]1c3cc(c(OC)cc3CCN1C)Oc1c(OC)c(OC)cc3c1[C@H](C2)N(C)CC3 [Tetrandrine],0.679
14,COc1cc2c3cc1Oc1c(OC)c(OC)cc4c1[C@@H](Cc1ccc(OC(=O)c5ccc([N+](=O)[O-])cc5)c(c1)Oc1ccc(cc1)C[C@@H]3N(C)CC2)N(C)CC4 [E6 berbamine],0.834
15,CNCCc1ccccn1.CS(=O)(=O)O.CS(=O)(=O)O [Betahistine mesylate],0.488
16,CN(C)CCN(Cc1ccc(Cl)cc1)c1ccccn1.Cl [Chloropyramine hydrochloride],0.566
17,c1ccc(CN(CCN(Cc2ccccn2)Cc2ccccn2)Cc2ccccn2)nc1,0.952
18,CCc1cccc2c3c([nH]c12)C(CC)(CC(=O)O)OCC3 (centres undefined) [Etodolac],0.495
19,CCc1cc(Cl)c(OC)c(C(=O)NC[C@@H]2CCCN2CC)c1O.Cl [S(-)Eticlopride hydrochloride],0.341
20,C[C@]1(Cn2ccnn2)[C@H](C(=O)O)N2C(=O)C[C@H]2S1(=O)=O [Tazobactam],0.531
21,CCCCCCCCCCCCCCC[C@@H](O)[C@@H](N)CO,0.515
22,CCCCCCCCCCCCCCC[C@@H](O)[C@@H](N)CO [Dihydrosphingosine],0.348
23,C[C@]12C=CC(=O)C=C1CC[C@@H]1[C@@H]2C(=O)C[C@@]2(C)[C@H]1CC[C@]2(O)C(=O)CO [Prednisone],0.49

row,Structure (SMILES),fraction of GFP-LC3-positive cells
1,CCCC[C@@H](C)/C=C(C)/C=C(\C)C(=O)NC1=C[C@@](O)(/C=C/C=C/C=C/C(=O)NC2=C(O)CCC2=O)[C@@H]2O[C@@H]2C1=O [manumycin A],0.917
2,CC(C)NC[C@H](O)COc1cccc2ccccc12.Cl [(S)-propranolol hydrochloride],0.275
3,COc1cc(/C=C/C(=O)N2CCC=CC2=O)cc(OC)c1OC [Piperlongumine],0.901
4,COc1cc(C(=O)OCCCN2CCCN(CCCOC(=O)c3cc(OC)c(OC)c(OC)c3)CC2)cc(OC)c1OC.Cl.Cl [Dilazep dihydrochloride],0.699
5,COC(=O)[C@H]1[C@H]2C[C@@H]3c4[nH]c5cc(OC)ccc5c4CCN3C[C@H]2C[C@@H](OC(=O)/C=C/c2cc(OC)c(OC)c(OC)c2)[C@@H]1OC [Rescinnamin],0.292
6,CN(C)CCC(c1ccccc1)c1ccccn1.O=C(O)/C=C\C(=O)O (centres undefined) [Pheniramine maleate],0.47
7,COc1cc(-c2ccc(=O)[nH]n2)ccc1OC(F)F [zardaverine],0.33
8,CCCCCCCC/C=C/CCCCCCCCCC(=O)O [11(E)-Eicosenoic acid],0.25
9,CCCCCCCC/C=C/CCCCCCCCCC(=O)O [5561-99-9 11(Z)-Eicosenoic acid],0.401
10,Cl.Cl.OCCN1CCN(CC/C=C2/c3ccccc3Sc3ccc(C(F)(F)F)cc32)CC1 [Flupentixol dihydrochloride cis-(Z)],0.291
11,CCCCC/C=C\C[C@@H](O)/C=C/C=C\CCC(=O)O [Tetranor-12(R)-HETE],0.513
12,CC(C)NCC(O)COc1cccc2ccccc12.Cl (stereo in doubt) [(R)-Propranolol hydrochloride],0.486
13,C[C@@H]1C/C=C/C=C/C=C/C=C/[C@H](O[C@@H]2O[C@H](C)[C@@H](O)[C@H](N)[C@@H]2O)C[C@@H]2O[C@](O)(C[C@@H](O)C[C@H]3OC3/C=C/C(=O)O1)C[C@H](O)[C@H]2C(=O)O (some centres undefined) [Natamycin],0.298
14,NS(=O)(=O)c1cc(C(=O)O)c(NCc2ccco2)cc1Cl [Furosemide],0.511
15,CCC(C)[C@H](NS(=O)(=O)c1cccc2ccccc12)C(=O)N[C@H](C=O)Cc1c[nH]c2ccccc12 (some centres undefined),0.69 and 0.692
16,CCN[C@H]1C[C@H](C)S(=O)(=O)c2sc(S(N)(=O)=O)cc21.Cl [Dorzolamide hydrochloride],0.432
17,C=C1c2c(Cl)ccc(O)c2C(=O)C2=C(O)[C@]3(O)C(=O)C(C(N)=O)=C(O)[C@@H](N(C)C)[C@@H]3[C@@H](O)C12.O=C(O)c1cc(S(=O)(=O)O)ccc1O (some centres undefined) [Meclocycline sulfosalicylate],0.345
18,CCc1cc(C(N)=S)ccn1 [Ethionamide],0.393
19,O=C(CCNNC(=O)c1ccncc1)NCc1ccccc1 [Nialamide],0.406
20,Clc1cccc(Nc2nnc(-c3ccccc3)c3ccccc23)c1,0.522
21,CC[C@H](C)C(=O)O[C@H]1C[C@@H](C)C=C2C=C[C@H](C)[C@H](CC[C@@H]3C[C@@H](O)CC(=O)O3)[C@H]21 [Lovastatin],0.0901
22,C=CC(N)CCC(=O)O (centres undefined) [Vigabatrin],0.474
23,O=C(O)CCCC[C@@H]1SC[C@@H]2NC(=O)N[C@@H]21 [Biotin],0.393

row,Structure (SMILES),fraction of GFP-LC3-positive cells
1,CCN(CC)CCOCCOC(=O)C1(c2ccccc2)CCCC1.O=C(O)CC(O)(CC(=O)O)C(=O)O [Carbetapentane citrate],0.469
2,NS(=O)(=O)c1cc(C(=O)O)cc(N2CCCC2)c1Oc1ccccc1 [Piretanide],0.344
3,CC(C(=O)O)c1ccc(C(=O)c2ccccc2)s1 (centres undefined) [Tiaprofenic acid],0.467
4,CN(C(Cc1ccc(OS(=O)(=O)c2cccc3cnccc23)cc1)C(=O)N1CCN(c2ccccc2)CC1)S(=O)(=O)c1cccc2cnccc12 (centres undefined),0.324 and 0.255
5,CCCCCCCCCCCCCCCCCCOC[C@@H](O)COP(=O)([O-])OCC[N+](C)(C)C,0.362
6,Cc1cc2cc3c(C)cc(=O)oc3c(C)c2o1 [Trioxsalen],0.357
7,COc1cc(C)nc(-n2nc(C)cc2OC)n1 [Epirizole],0.324
8,C[N+]1(CCCCC[N+]2(C)CCCC2)CCCC1.O=C([O-])[C@H](O)[C@@H](O)C(=O)O.O=C([O-])[C@H](O)[C@@H](O)C(=O)O [Pentolinium bitartrate],0.493
9,COC(=O)C1=C(C)NC(C)=C(C(=O)OCCN(C)Cc2ccccc2)C1c1cccc([N+](=O)[O-])c1 (centres undefined) [Nicardipine],0.146
10,Nc1ncnc2c1ncn2C1O[C@H](CO)[C@@H](O)[C@@H]1O (some centres undefined) [Vidarabine],0.406
11,Nc1ncn(C2O[C@H](CO)[C@@H](O)[C@H]2O)c(=O)n1 (some centres undefined) [Azacytidine-5],0.861
12,Nc1nc(S)c2ncn([C@@H]3O[C@H](CO)[C@@H](O)[C@H]3O)c2n1 [Thioguanosine],0.576
13,Nc1ccc(S(=O)(=O)Nc2ncccn2)cc1 [Sulfadiazine],0.438
14,C=C1CC[C@H](O)C/C1=C/C=C1\CCC[C@]2(C)[C@@H]([C@H](C)CCCC(C)C)CC[C@@H]12 [Cholecalciferol],0.281
15,Oc1cc(O)c2c(c1)O[C@H](c1ccc(O)c(O)c1)[C@@H](O)C2 [Epicatechin-(-)],0.438
16,NS(=O)(=O)c1cc2c(cc1C(F)(F)F)NCNS2(=O)=O [Hydroflumethiazide],0.451
17,C[C@@H](O)CCC[C@H](O)/C=C/[C@@H]1[C@@H](C/C=C\CCCC(=O)O)[C@@H](O)C[C@H]1O [19(R)-Hydroxy-prostaglandin F2a],0.532
18,O=C(NCCNCC(O)COc1ccc(O)cc1)N1CCOCC1.O=C(NCCNCC(O)COc1ccc(O)cc1)N1CCOCC1.O=C(O)/C=C/C(=O)O (centres undefined) [Xamoterol hemifumarate],0.32
19,COc1cc([C@@H]2c3cc4c(cc3[C@@H](OC3OC5COC(C)OC5C(O)C3O)[C@H]3COC(=O)[C@H]23)OCO4)cc(OC)c1O (some centres undefined) [etoposide],0.664
20,Cc1cccc(C)c1NC(=O)C(C)N.Cl (centres undefined) [Tocainide hydrochloride],0.504
21,Cl.c1ccc(CC2=NCCN2)cc1 [Tolazoline hydrochloride],0.508
22,C=CC(=O)c1ccc2ccccc2c1,0.499
23,NC[C@H]1CC[C@H](C(=O)O)CC1 [Tranexamic acid],0.53
